Compounds with a hit are over-represented: about 2.2% of the library has one in this group of screens.
PLK1 inh: blocks human PLK1 kinase activity. AID 619. inhibition, % at 10 µM. recombinant PLK1 kinase, TR-FRET peptide phosphorylation. P53350. 97,000 compounds, 0.53% hits;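 active = inhibition of 50% or more in the single-concentration screen; inactive = inhibition below 50%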;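 note: 0% = DMSO max control and 100% = H-89 dihydrochloride min control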
Pyk2 oligo antag: blocks oligomerization of human Pyk2 in cells | Q293 cells, Pyk2 FERM NanoBiT luminescence; stronger effect = lower value | z-score (the deposit names both 25 µM and 10 µM) | 99,000 compounds, 0.83% hits | AID 1347419;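 active = Z-score of -3 or lower, scaled per plate to the spread of control and sample wells; inactive = z-score above -3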;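 note: negative z-score means lost luminescence so less FERM oligomerization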
Target sequence (Q14289 whole entry, looked up): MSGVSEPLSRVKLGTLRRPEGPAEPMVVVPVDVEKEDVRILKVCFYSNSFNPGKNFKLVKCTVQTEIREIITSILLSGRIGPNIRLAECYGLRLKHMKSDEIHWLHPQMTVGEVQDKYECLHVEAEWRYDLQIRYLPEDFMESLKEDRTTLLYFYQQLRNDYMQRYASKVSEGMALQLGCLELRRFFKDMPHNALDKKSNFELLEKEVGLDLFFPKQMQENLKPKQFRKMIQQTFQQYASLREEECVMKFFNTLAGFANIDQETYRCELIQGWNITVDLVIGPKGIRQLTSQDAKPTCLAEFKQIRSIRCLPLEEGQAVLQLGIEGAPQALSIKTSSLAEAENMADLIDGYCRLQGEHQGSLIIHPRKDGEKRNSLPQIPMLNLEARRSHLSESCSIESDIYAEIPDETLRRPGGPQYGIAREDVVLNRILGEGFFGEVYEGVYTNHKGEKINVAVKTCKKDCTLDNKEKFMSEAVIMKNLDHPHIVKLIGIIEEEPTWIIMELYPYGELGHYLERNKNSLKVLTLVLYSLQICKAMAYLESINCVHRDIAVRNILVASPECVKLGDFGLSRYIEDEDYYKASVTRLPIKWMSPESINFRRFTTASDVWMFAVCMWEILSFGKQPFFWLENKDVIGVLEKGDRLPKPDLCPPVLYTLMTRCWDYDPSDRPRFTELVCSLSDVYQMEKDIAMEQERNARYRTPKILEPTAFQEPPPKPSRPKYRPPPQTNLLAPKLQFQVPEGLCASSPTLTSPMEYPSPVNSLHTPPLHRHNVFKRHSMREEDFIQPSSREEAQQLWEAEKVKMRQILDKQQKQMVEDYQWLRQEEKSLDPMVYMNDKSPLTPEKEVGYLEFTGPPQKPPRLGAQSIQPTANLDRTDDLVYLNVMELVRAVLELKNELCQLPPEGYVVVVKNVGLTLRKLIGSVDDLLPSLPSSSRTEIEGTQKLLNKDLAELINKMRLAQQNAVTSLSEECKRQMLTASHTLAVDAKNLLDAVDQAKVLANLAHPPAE
IL1B cytotox: HUVEC cytotoxicity counter-screen, IL-1B stimulated; AID 845; cell count reduction, % at 2 µM; HUVEC cell count loss, Hoechst imaging; 94,000 compounds, 0.41% hits;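 active = cell count reduction more than 3 SD above the screen-wide mean, cut at about 70% in these data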;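 note: normalized per plate to untreated control cells as the no-loss baseline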
IL1B NFkB pot: enhances IL-1B driven NFkB nuclear translocation; 94,000 compounds, 0.3% hits; activation, % at 2 µM; AID 819; HUVEC IL-1B NFkB p65 nuclear translocation imaging;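 active = activation above 40%, about the mean plus 3 SD, also judged a hit on visual image review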;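 note: percent activation is computed from the nuclear over cytoplasmic p65 intensity ratio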
IL1B NFkB inh: blocks IL-1B driven NFkB nuclear translocation in HUVEC cells. HUVEC IL-1B NFkB p65 nuclear translocation imaging. inhibition, % at 2 µM. 94,000 compounds, 0.43% hits. AID 796;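 active = inhibition above about 30% together with a positive call from visual inspection of the well image, limit read from the data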;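 note: nuclear over cytoplasmic p65 intensity ratio measured by imaging; 0% = IL-1B stimulated DMSO wells and 100% = unstimulated DMSO wells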
Plk1 PBD FP: Plk1 (human) PBD binding inhibition; 97,000 compounds, 0.13% hits; AID 693; Plk1 PBD phosphopeptide binding, fluorescence polarization; inhibition, %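 (tested at about 20 µM)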; in the data active = inhibition above about 34%, passing the limit was not always enough
Starred values were filed as active, the others as inactive; ? = inconclusive; . = not tested or not shown.

SMILES | PLK1 inh | Pyk2 oligo antag | IL1B cytotox | IL1B NFkB pot | IL1B NFkB inh | Plk1 PBD FP
O=C(Nc1ccc(F)cc1F)c1ccc(COc2c(F)c(F)cc(F)c2F)o1 | -17.0 | 1.36 | 88.7* | 43.4* | -43.4 | -38.7
COc1ccccc1NC(=O)CSc1nnc(CNC(=O)COc2ccc(Cl)cc2)o1 | -0.2 | -0.66 | -25.9 | 40.3* | -40.3 | 2.7
Cn1c(=O)c2c(nc(SCC(=O)N(C3CCCCC3)C3CCCCC3)n2C)n(C)c1=O | -6.8 | . | 12.7 | -3.4 | 3.4 | -9.5
CCCNC(=O)CC1Sc2ccccc2NC1=O (configuration not stated) | -10.0 | 0.63 | -7.1 | 43.3* | -43.3 | -2.3
CCOC(=O)c1nn(-c2ccccc2)c(C#N)c1NC(=O)c1nn(CC)cc1Br | -11.6 | -3.47* | -11.1 | 2.4 | -2.4 | -15.6
COc1ccc(C2CC(=O)C3=C(C2)Nc2ncnn2C3c2ccccc2C)c(OC)c1 (configuration not stated) | . | -3.59* | . | . | . | .
COc1cccc(-c2nn(C)c3sc(C(=O)N4CCOCC4)cc23)c1 | -15.9 | . | 4.2 | 8.4 | -8.4 | -1.7
CC(CCc1ccccc1)NC(=O)c1cccnc1 (configuration not stated) | -5.0 | -0.03 | 1.3 | -58.2 | 58.2* | 25.6
Cc1ccc(NC(=O)Cn2c(=O)n(CCCC(=O)NCc3ccco3)c(=O)c3ccccc32)cc1 | 4.8 | -3.1* | -4.1 | 19.8 | -19.8 | 0.0
CCOc1cc(S(=O)(=O)NCCc2cccc(C)c2)c(OCC)cc1-n1cnnn1 | -3.0 | 0.82 | 17.1 | -35.3 | 35.3* | 4.9
CC1(C)C(=O)NCCN1C(=O)CCC(=O)O | -9.0 | 0.31 | -53.0 | 34.2 | -34.2 | 9.1
O=C(Nc1nc2nc(-c3ccccc3)cc(-c3ccccc3)n2n1)c1ccco1 | -7.0 | -3.49* | 15.0 | 26.5 | -26.5 | 3.0
COc1ccc(-n2c(C)cc(-c3csc(N)n3)c2C)cc1 | . | 1.14 | . | . | . | .
CC(C)Nc1cc(N2CCCC2)ccc1[N+](=O)[O-] | -0.9 | -3.04* | -19.3 | -2.6 | 2.6 | -16.4
COC(=O)Cn1c2c(c3cc(C)ccc31)CCCC2 | . | 0.72 | . | . | . | .
CC(C)OC(=O)c1ccc(NC(=O)Cn2c(-c3nonc3N)nc3ccccc32)cc1 | -6.5 | -4.2* | -5.1 | -0.4 | 0.4 | -9.0
O=C(COC(=O)c1ccncc1)Nc1cc(Cl)ccc1Cl | 12.3 | -0.14 | -9.9 | 18.8 | -18.8 | -4.2
Cc1ccc(C(=O)Nc2ccc(O)cc2C(=O)O)cc1C | 1.4 | 0.9 | 8.2 | 119.0* | -119.0 | 20.5
CN(CCC#N)C(=O)c1ccc(CNS(=O)(=O)c2ccc(F)cc2)cc1 | -10.8 | 0.01 | 85.9* | -99.8 | 99.8* | 23.3
CCOC(=O)Cc1csc(NC(=S)NC(=O)c2ccccc2C)n1 | -3.0 | 0.5 | -30.9 | -50.0 | 50.0* | -14.1
COc1ccc(C=O)cc1CSc1nnc(COc2cccc3cccnc23)o1 | 4.4 | -0.76 | -16.8 | ? | -40.1 | 3.6
Cc1cccc(NC(=S)NNC(=S)NCc2ccccc2)c1 | -46.5 | 0 | 14.3 | -6.5 | 6.5 | 16.0
C/C(N)=C(/C#N)C(=O)COC(=O)c1cc(S(=O)(=O)N2CCCCC2)ccc1C | -10.2 | -0.68 | -3.0 | 2.5 | -2.5 | 22.0
CCOC(=O)N1CCN(C(=O)c2cccc(NC(=O)c3ccco3)c2)CC1 | -10.2 | 0.44 | -32.7 | -1.4 | 1.4 | -4.9
CCCCNC(=O)c1sc(=S)n2c1[nH]c(=O)c1ccccc12 | -10.9 | 1.1 | -1.6 | -6.5 | 6.5 | -13.5
SMILES | PLK1 inh | Pyk2 oligo antag | IL1B cytotox | IL1B NFkB pot | IL1B NFkB inh | Plk1 PBD FP
CN=C(NC#N)SCC(=O)c1ccc(Cl)cc1Cl | 61.8* | -2.19 | -4.4 | 1.1 | -1.1 | 8.9
COc1ccc(N(CN2C(=O)C3C4C=CC(C4)C3C2=O)C(=O)c2ccco2)cc1 (configuration not stated) | 1.3 | 0.17 | -10.4 | -1.6 | 1.6 | 52.2*
NC(=S)N/N=C/c1ccc(-c2cc(Cl)cc(Cl)c2)o1 | -0.4 | -1.95 | 24.7 | -5.8 | 5.8 | -38.7
Cn1c2ccc(F)cc2c2ncn(Cc3ccco3)c(=O)c21 | -1.1 | 0.74 | -3.8 | -31.5 | 31.5* | 3.0
COc1ccc(C2CC(c3cccs3)=Nc3ccccc3S2)cc1 (configuration not stated) | -14.5 | -0.27 | 9.2 | 42.9* | -42.9 | -9.0
CCOC(=O)CSc1nc(C)cc(C)c1C#N | -5.2 | 0.64 | -4.9 | -50.3 | 50.3* | 11.3
CCOC(=O)Cc1csc(NC(=S)NC(=O)c2ccc(F)cc2)n1 | -17.4 | 1.52 | -24.4 | 1.4 | -1.4 | -8.9

Screening results: PubChem, several laboratories
